# S2 tox: viability counter-screen for ATXN expression inhibitors; S2 cells (HEK-293 line with an ATXN2-luciferase reporter) viability, CellTiter-Fluor protease fluorescence, 24 h; Potency, µM (top dose mostly 56.7 µM), most hits filed as cytotoxic; 400,000 compounds, 0.49% hits; AID 651635; also: nearly all actives have a fitted effect of over 40% in size
# HT1080-NT tox: kills 2HG-producing HT-1080-NT fibrosarcoma cells; HT-1080-NT fibrosarcoma viability, CellTiter-Glo ATP luminescence, 48 h; Potency, µM (doses to about 46.1 µM), for inactives: at the highest dose activity, negative = less viability, actives largely listed as cytotoxic; 360,000 compounds, 1.6% hits; AID 686970;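 also: NT is the 2HG producing partner of a matched IDH1 knockdown line; 0% = DMSO-treated cells and -100% = media-only wells without cells; nearly all actives have a fitted effect of over 55% in size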
#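 750 cells/well, RPMI + 5% FBS; 2 h settle, compound pin-transfer, 48 h at 37 degrees C. CellTiter-Glo 10 min RT, luminescence. Normalized to DMSO and media-only wells.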
# KB-V1 MDR tox: KB-V1 MDR subline cytotoxicity | KB-V1 MDR cells viability, CellTiter-Glo, 72 h | Potency, µM (top dose mostly 46.1 µM), usual class: cytotoxic | 400,000 compounds, 3.4% hits; also: % is scaled to controls: 0 for no effect and ±100 for the full control effect; nearly all actives have a fitted effect of over 60% in size
#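 In this primary screen, KB-V1 cells overexpressing P-gp are incubated with library compounds (lowest to highest concentration) for 72 h at 37 degrees C before a luminescent ATP viability read.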
# HT1080 IDH1KD tx: toxicity to HT-1080 IDH1 knockdown cells (counter line); Potency, µM (series often up to 46.1 µM), for the others: at the top dose activity, negative = toxicity, usual class: cytotoxic; 360,000 compounds, 2% hits; AID 686971; HT-1080 IDH1 knockdown viability, ATP luminescence, 48 h;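 also: 0% = DMSO wells and -100% = cell-free medium wells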
#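 Viability of IDH1-knockdown HT-1080 fibrosarcoma cells was assessed by CellTiter-Glo after 48 h at 37 °C with titrated compound; concentration-effect curves were classified by fit quality and response size.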
# ATXN2 expr inh: ATXN2 expression inhibition. HEK-293 ATXN2-luciferase reporter, luminescence, 24 h. Potency, µM (top dose mostly 57 µM), for inactives: at the highest dose activity change, negative = inhibition, hits mostly inhibitors. 360,000 compounds, 0.72% hits; also: % is scaled to controls: 0 for no effect and ±100 for the full control effect; nearly all actives have a fitted effect of over 55% in size
#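 qHTS (up to 57 uM final) was run with 24 h compound exposure of reporter cells at 37 °C. Each well was multiplexed: SteadyGlo luminescence measured ATXN2-luciferase expression after a fluorogenic Gly-Phe-AFC viability readout (25 uM final).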
# KB-3-1 tox: kills parental KB-3-1 adenocarcinoma cells; 400,000 compounds, 1.4% hits; Potency, µM (doses to about 46.1 µM), hits mostly cytotoxic; KB-3-1 viability, CellTiter-Glo ATP luminescence, 72 h; also: % is scaled to controls: 0 for no effect and ±100 for the full control effect; nearly all actives have a fitted effect of over 60% in size
#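 Multi-concentration cytotoxicity screen in KB-3-1 cells grown in DMEM lacking phenol red with 10% FBS. After 72 h at 37 °C with compound, ATP-dependent luminescence was recorded.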
# Starred values were filed as active, the others as inactive; i = inactive; ? = inconclusive; . = no result given. The list is not random: actives were taken first. Their share in the collection is about 6.2%. Calls follow the shape of the dose curve; as a rule, active = well fitted curve in the direction sought with a large enough effect; inconclusive = small, poorly fitted or top-dose-only effect, or another doubt; inactive = no such curve, though single readings can be large; an effect the other way counts as inactive or inconclusive. Potency is read from the fitted curve at half-maximal effect.
SMILES,S2 tox,HT1080-NT tox,KB-V1 MDR tox,HT1080 IDH1KD tx,ATXN2 expr inh,KB-3-1 tox
CCOC(=O)C1=CN(Cc2cccc(-c3ccc(Cl)nc3)c2)S(=O)(=O)N(C)C1C (centres undefined),i,-4%,?,-5%,5%,i
CC(C)=CCSc1nnc(CCNC(=O)OC(C)(C)C)o1,i,-4%,21µM*,0%,5%,i
Cc1ccc(CN=Cc2[nH]c3ccc(Br)c(Cl)c3c2O)cc1,i,-24%,i,18µM*,-21%,i
CCN1CCCC1CNC(=O)C1CCN(Cc2nc(-c3cccc(Br)c3)oc2C)CC1 (centres undefined),i,21µM*,i,?,?,?
CC(NC(=O)c1cc(-c2ccc3c(c2)OCO3)nc2ccccc12)C(C)(C)C (centres undefined),i,-2%,16µM*,-5%,2%,i
CN(C)c1ccc(/C=C/c2ccnc3ccc(-c4ccccc4)cc23)cc1,.,.,i,.,.,i
Cc1cc(C)n(-c2nc(NC(C)C)nc(NC(C)(C)C)n2)n1,.,.,i,.,.,i
COc1cccc(C(C(=O)NC2CCCC2)N2CCN(c3cc(C)ccc3C)CC2)c1OC (centres undefined),.,?,16µM*,?,.,?
COc1ccc(S(=O)(=O)N2CCCCC2)cc1NC(=O)CSc1ncnc2ccccc12,?,-10%,21µM*,-10%,19%,i
COc1ccc(-c2cc3ncc(-c4ccccc4)c(N)n3n2)cc1,i,?,?,?,53%,i
CC1CCN(c2ccc3c(c2)S(=O)(=O)c2cccc(C(=O)NC[C@@H]4CCCO4)c2C3=O)CC1,i,-16%,i,-9%,9%,i
C=C(Cl)COc1ccc2c(CCCC)cc(=O)oc2c1,i,-4%,i,-3%,-9%,i
O=C(NC1CCOCC1)c1ccc(-c2cc(-c3cn[nH]c3-c3ccccn3)ccn2)cc1,.,.,.,.,-26%,.
Cn1cccc1Cc1nnc(SCC(=O)Nc2ccc3c(c2)OCCO3)n1-c1ccc(F)cc1,i,7%,i,9%,8%,i
CCOC(=O)Nc1ccc2c(c1)C(=NNC(N)=S)c1ccccc1-2,.,?,23µM*,?,?,?
CN(C)c1ccc(C(=O)Nc2nc3c(s2)CCCC3)cc1,?,1%,i,-18%,?,i
Cc1nn(-c2nnc(NCc3ccccc3)nn2)c(C)c1Br,?,-2%,21µM*,11%,33%,8.2µM*
COc1ccc(OCc2n(CC(=O)OC3CC(C)CCC3C(C)C)c3ccccc3[n+]2C)cc1 (centres undefined),?,5.8µM*,?,5.8µM*,?,13µM*
Cc1cc2nc(/C=C/c3nc4cc(C)c(C)cc4[nH]3)[nH]c2cc1C,.,-4%,i,-9%,.,i
O=C1/C(=C/c2ccc([N+](=O)[O-])cc2)C=C(c2ccccc2)N1c1ccc(O)cc1,?,-15%,5.8µM*,?,20µM*,?
CCN(CC)c1ccc2c(-c3ccc(S(=O)(=O)O)cc3S(=O)(=O)[O-])c3ccc(=[N+](CC)CC)cc-3oc2c1,13µM*,?,?,?,?,?
O=C(CNC(=O)c1ccccc1O)N/N=C/c1cc(Br)ccc1OC(=O)/C=C/c1ccco1,i,?,?,?,?,?
Cc1cc2c(cc1C)N(Cc1ccc(Cl)cc1)C1=NCCCN12,?,26µM*,?,?,?,?
CC(=O)Nc1ccccc1-c1nc(CNC(=O)c2ccc(C)cc2)c(C)o1,i,.,.,.,.,.
O=C(Cn1cnc2c(cnn2-c2ccc(F)cc2)c1=O)N1CCN(c2ccccc2F)CC1,i,-5%,3.7µM*,-6%,-6%,i
SMILES,S2 tox,HT1080-NT tox,KB-V1 MDR tox,HT1080 IDH1KD tx,ATXN2 expr inh,KB-3-1 tox
CCNC1CCC(Nc2ccnc3cc(Cl)ccc23)CC1 (centres undefined),?,-1%,?,?,?,?
CCOc1ccc(-n2cc(C(=O)NCc3ccco3)c3cc(OC)c(OC)cc3c2=O)cc1,?,-3%,i,-4%,-16%,0.52µM*
O=C(NCc1ccco1)C1Cc2c(-c3cccc(F)c3)ccnc2O1 (centres undefined),i,?,4.6µM*,0.73µM*,-9%,1.2µM*
CCN(CC)CCNCC1C(=O)O[C@@H]2C[C@@]3(C)CCC[C@H](C)C3=C[C@H]12 (some centres undefined),i,?,?,16µM*,-37%,?
Oc1ccccc1-c1cncn1Cc1ccccc1,?,2%,?,-9%,4%,i
COc1ccc(OC)c(-c2ccnc(-n3ncc(C(=O)N4CCN(CCO)CC4)c3C3CC3)n2)c1,i,.,.,.,.,.
O=C(Nc1cc(Cl)cc(Cl)c1)N1CCCN(Cc2ccccc2)CC1,i,21µM*,?,?,-7%,i
CCOC(=O)C1CCCN(C(=O)c2ccccc2OC(F)(F)F)CC1 (centres undefined),i,5%,i,7%,2%,i
CCN(C[C@H]1N[C@@](CC)(C(=O)OC)[C@H]2C(=O)N(Cc3ccccc3)C(=O)[C@@H]12)C(=O)c1ccc(C(C)(C)C)cc1,16µM*,?,?,21µM*,?,i
O=[N+]([O-])c1ccc(S(=O)(=O)c2cccc(C(F)(F)F)c2)nc1,16µM*,10µM*,?,7.3µM*,?,?
COc1ccc(NC(=O)CN(C)C(=O)c2cn(-c3ccccc3)nc2-c2ccc(OC)cc2)cc1,i,-2%,i,-15%,.,i
COc1ccc(Nc2nc(C)nc3c2oc2ccccc23)c(OC)c1,i,18µM*,i,29µM*,-21%,i
CC(C)COc1ccc(CN=C(N)N=C(N)N)cc1Cl,i,?,i,?,-11%,13µM*
COc1cccc(CNc2ncnc3onc(C)c23)c1,i,.,i,.,-21%,21µM*
COc1ccc(NC(=O)Cn2c(=O)n(Cc3nc(C)no3)c(=O)c3cc4c(cc32)OCO4)cc1OC,i,.,?,.,4%,i
Cc1ncc2c(c1CNC(=O)/C=C/c1cccs1)CCN(C(=O)c1c(C)noc1C)C2,i,.,.,.,.,.
COc1cccc(NC(=O)N2CCc3nc(NCc4cccc(Oc5ccccc5)c4)ncc3C2)c1,i,?,?,?,-27%,8.2µM*
CCc1ccc(NC(=O)c2ccc(S(=O)(=O)NCc3cccnc3)cc2)cc1,i,-16%,i,1%,0%,i
CC#CCC(C)[C@H](O)/C=C/[C@@H]1[C@H]2c3cccc(CCCC(=O)O)c3O[C@H]2C[C@H]1O (some centres undefined),i,.,.,.,.,.
COc1cc2c(NC3CCN(C(C)C)CC3)nc(N3CCCN(C)CC3)nc2cc1OCCOCCN1CCCC1,.,.,i,.,.,12µM*

# Assay outcomes: PubChem BioAssay, National Center for Advancing Translational Sciences (NCATS)
